# Laboratory results taken from ChEMBL document CHEMBL1961873, “Compounds: GSK PKIS; Assays: Nanosyn kinase panel” (2012).
# “And” between values parts separate entries of the source, which are not always exact repeats. Equal entries are not always repeated.
# Legend:
# [1] = target: Ribosomal protein S6 kinase alpha-6 (Homo sapiens) (UniProt Q9UK32); settings: at 1 µM;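 note: each value is a mean inhibition of RSK4 from a GSK PKIS panel screen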
# [2] = target: T1, Serine/threonine-protein kinase Sgk1 (Homo sapiens) (UniProt O00141); settings: at 0.1 µM
# T1 sequence (whole entry): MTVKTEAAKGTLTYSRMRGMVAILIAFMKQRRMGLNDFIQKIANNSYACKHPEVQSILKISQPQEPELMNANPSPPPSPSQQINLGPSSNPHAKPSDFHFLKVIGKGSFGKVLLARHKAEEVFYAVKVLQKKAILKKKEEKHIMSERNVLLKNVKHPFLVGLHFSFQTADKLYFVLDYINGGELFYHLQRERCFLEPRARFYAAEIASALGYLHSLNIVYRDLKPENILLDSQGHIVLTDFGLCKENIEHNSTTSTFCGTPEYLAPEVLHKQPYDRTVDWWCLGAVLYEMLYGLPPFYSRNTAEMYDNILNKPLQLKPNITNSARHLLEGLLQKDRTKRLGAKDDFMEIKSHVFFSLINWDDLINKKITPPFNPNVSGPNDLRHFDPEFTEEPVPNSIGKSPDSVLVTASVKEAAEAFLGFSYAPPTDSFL
# [3] = target: T1, Serine/threonine-protein kinase Sgk1 (Homo sapiens); settings: at 1 µM
# [4] = target: T2, Serine/threonine-protein kinase Sgk2 (Homo sapiens) (UniProt Q9HBY8); settings: at 0.1 µM
# T2 sequence (whole entry): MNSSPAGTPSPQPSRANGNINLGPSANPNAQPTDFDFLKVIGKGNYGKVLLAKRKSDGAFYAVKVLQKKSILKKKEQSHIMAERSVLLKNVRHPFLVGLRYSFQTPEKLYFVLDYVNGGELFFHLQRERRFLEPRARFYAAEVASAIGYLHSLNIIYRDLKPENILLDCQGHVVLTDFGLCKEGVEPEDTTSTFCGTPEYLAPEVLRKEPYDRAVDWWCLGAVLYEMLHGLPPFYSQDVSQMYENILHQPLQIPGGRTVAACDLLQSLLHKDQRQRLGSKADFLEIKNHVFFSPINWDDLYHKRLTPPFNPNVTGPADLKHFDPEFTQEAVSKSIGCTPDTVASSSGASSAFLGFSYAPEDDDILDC
# [5] = target: T2, Serine/threonine-protein kinase Sgk2 (Homo sapiens); settings: at 1 µM
# [6] = target: T3, Serine/threonine-protein kinase Sgk3 (Homo sapiens) (UniProt Q96BR1); settings: at 0.1 µM
# T3 sequence (whole entry): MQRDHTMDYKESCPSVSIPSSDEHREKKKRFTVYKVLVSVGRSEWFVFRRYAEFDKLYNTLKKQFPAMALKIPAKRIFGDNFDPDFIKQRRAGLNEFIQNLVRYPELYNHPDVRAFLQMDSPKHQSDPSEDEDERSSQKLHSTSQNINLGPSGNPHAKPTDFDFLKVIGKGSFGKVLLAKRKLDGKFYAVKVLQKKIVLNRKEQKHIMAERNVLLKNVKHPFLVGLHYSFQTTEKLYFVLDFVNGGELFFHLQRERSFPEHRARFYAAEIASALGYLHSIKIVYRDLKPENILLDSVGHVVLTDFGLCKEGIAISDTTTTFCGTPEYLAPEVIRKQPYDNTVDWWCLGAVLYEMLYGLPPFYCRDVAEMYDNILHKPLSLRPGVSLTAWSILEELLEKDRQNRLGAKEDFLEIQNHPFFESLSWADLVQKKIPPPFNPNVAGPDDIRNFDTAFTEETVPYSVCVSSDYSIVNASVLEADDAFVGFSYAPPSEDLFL
# [7] = target: T3, Serine/threonine-protein kinase Sgk3 (Homo sapiens); settings: at 1 µM
# [8] = target: 5'-AMP-activated protein kinase catalytic subunit alpha-1 (Homo sapiens) (UniProt Q13131); settings: at 0.1 µM
# Sequence of 5'-AMP-activated protein kinase catalytic subunit alpha-1 (Homo sapiens) (Q13131 whole entry, looked up): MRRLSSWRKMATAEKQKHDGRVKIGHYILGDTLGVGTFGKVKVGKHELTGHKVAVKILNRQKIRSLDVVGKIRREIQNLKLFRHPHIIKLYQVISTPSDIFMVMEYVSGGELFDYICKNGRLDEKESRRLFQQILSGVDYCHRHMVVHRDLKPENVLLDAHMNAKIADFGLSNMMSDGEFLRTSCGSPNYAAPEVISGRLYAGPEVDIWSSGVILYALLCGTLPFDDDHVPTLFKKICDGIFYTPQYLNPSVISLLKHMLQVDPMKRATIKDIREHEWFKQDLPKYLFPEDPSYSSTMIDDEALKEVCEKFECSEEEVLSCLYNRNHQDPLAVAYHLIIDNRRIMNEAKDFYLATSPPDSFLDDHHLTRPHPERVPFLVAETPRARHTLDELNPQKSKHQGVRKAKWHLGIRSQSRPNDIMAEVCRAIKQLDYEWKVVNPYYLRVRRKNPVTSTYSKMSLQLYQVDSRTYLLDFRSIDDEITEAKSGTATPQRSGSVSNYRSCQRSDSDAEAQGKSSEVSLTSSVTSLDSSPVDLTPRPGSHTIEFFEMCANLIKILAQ
# [9] = target: 5'-AMP-activated protein kinase catalytic subunit alpha-1 (Homo sapiens) (UniProt Q13131); settings: at 1 µM
# [10] = target: 5'-AMP-activated protein kinase catalytic subunit alpha-2 (Homo sapiens) (UniProt P54646); settings: at 0.1 µM
# Sequence of 5'-AMP-activated protein kinase catalytic subunit alpha-2 (Homo sapiens) (P54646 whole entry, looked up): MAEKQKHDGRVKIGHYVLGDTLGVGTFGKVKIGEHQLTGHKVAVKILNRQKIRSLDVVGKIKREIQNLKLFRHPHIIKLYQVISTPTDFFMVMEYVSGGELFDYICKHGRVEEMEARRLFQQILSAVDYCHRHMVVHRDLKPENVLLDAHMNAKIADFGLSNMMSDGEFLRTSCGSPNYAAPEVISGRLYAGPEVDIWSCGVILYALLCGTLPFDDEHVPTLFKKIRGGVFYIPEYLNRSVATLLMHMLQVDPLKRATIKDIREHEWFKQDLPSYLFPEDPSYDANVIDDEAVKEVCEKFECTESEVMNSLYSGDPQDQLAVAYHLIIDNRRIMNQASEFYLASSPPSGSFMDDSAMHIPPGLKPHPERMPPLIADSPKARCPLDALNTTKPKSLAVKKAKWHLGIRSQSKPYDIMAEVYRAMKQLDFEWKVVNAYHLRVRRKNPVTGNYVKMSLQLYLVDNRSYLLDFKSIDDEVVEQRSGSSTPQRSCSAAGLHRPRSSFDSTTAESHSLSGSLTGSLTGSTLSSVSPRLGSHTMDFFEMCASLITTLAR
# [11] = target: 5'-AMP-activated protein kinase catalytic subunit alpha-2 (Homo sapiens) (UniProt P54646); settings: at 1 µM
# [12] = target: T4, NUAK family SNF1-like kinase 1 (Homo sapiens) (UniProt O60285); settings: at 0.1 µM
# T4 sequence (whole entry): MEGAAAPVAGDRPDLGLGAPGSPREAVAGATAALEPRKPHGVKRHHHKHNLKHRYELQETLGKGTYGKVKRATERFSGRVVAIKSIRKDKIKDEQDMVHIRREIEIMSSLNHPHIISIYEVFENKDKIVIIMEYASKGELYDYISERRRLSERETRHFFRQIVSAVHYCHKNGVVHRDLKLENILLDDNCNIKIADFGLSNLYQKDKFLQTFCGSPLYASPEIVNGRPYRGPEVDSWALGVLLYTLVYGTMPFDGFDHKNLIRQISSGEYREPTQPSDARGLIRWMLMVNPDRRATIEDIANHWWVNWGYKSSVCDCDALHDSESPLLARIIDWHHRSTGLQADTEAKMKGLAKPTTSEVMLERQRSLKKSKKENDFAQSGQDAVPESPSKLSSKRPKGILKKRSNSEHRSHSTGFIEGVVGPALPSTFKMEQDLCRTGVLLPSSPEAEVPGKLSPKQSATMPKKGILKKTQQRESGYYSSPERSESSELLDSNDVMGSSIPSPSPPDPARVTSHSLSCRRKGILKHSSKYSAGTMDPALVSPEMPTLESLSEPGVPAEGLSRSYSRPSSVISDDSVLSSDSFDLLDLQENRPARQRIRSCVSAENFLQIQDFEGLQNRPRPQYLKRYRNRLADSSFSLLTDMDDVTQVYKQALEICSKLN
# [13] = target: T4, NUAK family SNF1-like kinase 1 (Homo sapiens); settings: at 1 µM
# [14] = target: T5, Serine/threonine-protein kinase BRSK1 (Homo sapiens) (UniProt Q8TDC3); settings: at 0.1 µM
# T5 sequence (whole entry): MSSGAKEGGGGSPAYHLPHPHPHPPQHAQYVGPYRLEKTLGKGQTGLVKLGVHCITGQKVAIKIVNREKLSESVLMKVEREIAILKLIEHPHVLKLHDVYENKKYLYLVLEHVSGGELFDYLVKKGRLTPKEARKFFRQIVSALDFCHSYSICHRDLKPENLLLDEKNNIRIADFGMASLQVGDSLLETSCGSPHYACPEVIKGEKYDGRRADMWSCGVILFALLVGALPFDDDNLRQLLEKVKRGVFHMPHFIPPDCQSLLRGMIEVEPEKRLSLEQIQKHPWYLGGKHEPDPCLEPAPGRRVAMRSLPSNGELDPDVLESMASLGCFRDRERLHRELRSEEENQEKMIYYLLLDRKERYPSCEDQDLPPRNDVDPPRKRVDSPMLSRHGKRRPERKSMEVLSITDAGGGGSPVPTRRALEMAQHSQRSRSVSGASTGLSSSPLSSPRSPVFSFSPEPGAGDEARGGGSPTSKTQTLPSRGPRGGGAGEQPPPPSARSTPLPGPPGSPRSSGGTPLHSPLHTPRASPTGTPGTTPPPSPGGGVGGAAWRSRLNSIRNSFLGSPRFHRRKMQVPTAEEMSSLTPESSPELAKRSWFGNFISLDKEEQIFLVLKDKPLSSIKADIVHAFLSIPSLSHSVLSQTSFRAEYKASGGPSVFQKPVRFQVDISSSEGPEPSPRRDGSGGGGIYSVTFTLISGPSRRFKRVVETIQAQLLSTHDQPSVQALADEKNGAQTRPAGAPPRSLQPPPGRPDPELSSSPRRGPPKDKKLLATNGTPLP
# [15] = target: T5, Serine/threonine-protein kinase BRSK1 (Homo sapiens); settings: at 1 µM
# [16] = target: T6, Serine/threonine-protein kinase BRSK2 (Homo sapiens) (UniProt Q8IWQ3); settings: at 0.1 µM
# T6 sequence (whole entry): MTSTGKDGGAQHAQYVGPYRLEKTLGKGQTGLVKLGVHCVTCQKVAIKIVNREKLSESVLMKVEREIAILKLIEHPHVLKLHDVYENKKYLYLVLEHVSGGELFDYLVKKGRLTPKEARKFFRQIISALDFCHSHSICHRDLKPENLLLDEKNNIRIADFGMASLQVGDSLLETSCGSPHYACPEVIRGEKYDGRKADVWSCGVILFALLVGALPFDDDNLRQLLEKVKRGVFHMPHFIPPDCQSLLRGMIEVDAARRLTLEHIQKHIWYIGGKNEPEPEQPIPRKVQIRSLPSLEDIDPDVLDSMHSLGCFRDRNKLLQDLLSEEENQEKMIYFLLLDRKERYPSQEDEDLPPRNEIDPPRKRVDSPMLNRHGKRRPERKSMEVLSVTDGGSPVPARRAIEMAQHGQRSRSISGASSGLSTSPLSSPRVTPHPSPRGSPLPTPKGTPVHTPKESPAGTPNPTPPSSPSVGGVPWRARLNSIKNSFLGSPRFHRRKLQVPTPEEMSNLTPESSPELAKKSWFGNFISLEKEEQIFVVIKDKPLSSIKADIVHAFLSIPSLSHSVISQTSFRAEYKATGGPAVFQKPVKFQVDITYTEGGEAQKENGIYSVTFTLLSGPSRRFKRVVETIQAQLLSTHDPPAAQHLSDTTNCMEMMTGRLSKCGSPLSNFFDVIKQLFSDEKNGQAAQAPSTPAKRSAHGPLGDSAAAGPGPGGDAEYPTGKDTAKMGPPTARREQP
# [17] = target: T6, Serine/threonine-protein kinase BRSK2 (Homo sapiens); settings: at 1 µM
# [18] = target: Calcium/calmodulin-dependent protein kinase type 1D (Homo sapiens) (UniProt Q8IU85); settings: at 0.1 µM
# Sequence of Calcium/calmodulin-dependent protein kinase type 1D (Homo sapiens) (Q8IU85 whole entry, looked up): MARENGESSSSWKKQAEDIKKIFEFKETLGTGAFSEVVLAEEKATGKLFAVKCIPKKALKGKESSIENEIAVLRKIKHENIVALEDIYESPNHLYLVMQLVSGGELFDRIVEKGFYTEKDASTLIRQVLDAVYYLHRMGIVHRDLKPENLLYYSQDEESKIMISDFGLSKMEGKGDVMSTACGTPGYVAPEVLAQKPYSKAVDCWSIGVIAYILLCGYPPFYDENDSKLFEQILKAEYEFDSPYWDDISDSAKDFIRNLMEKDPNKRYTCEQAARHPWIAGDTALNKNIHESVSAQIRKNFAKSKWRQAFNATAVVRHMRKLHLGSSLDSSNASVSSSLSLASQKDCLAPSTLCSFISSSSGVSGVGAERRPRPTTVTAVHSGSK
# [19] = target: Calcium/calmodulin-dependent protein kinase type 1D (Homo sapiens) (UniProt Q8IU85); settings: at 1 µM
# [20] = target: Calcium/calmodulin-dependent protein kinase type II subunit alpha (Homo sapiens) (UniProt Q9UQM7); settings: at 0.1 µM;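 note: reported values are averages (mean inhibition of CAMK2A)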
# Sequence of Calcium/calmodulin-dependent protein kinase type II subunit alpha (Homo sapiens) (Q9UQM7 whole entry): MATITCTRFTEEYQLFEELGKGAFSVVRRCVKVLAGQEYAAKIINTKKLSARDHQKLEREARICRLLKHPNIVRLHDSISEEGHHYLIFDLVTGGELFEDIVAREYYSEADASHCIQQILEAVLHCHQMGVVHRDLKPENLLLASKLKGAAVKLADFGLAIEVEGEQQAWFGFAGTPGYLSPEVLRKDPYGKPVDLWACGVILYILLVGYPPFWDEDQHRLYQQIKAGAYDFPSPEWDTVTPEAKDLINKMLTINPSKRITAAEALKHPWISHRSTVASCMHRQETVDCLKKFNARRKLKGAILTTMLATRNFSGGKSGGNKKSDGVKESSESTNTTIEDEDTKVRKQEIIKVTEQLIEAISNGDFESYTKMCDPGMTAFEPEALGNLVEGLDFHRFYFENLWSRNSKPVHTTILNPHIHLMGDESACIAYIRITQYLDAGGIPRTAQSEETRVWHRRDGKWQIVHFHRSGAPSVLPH
# Sequence of Ribosomal protein S6 kinase alpha-6 (Homo sapiens) (Q9UK32 whole entry): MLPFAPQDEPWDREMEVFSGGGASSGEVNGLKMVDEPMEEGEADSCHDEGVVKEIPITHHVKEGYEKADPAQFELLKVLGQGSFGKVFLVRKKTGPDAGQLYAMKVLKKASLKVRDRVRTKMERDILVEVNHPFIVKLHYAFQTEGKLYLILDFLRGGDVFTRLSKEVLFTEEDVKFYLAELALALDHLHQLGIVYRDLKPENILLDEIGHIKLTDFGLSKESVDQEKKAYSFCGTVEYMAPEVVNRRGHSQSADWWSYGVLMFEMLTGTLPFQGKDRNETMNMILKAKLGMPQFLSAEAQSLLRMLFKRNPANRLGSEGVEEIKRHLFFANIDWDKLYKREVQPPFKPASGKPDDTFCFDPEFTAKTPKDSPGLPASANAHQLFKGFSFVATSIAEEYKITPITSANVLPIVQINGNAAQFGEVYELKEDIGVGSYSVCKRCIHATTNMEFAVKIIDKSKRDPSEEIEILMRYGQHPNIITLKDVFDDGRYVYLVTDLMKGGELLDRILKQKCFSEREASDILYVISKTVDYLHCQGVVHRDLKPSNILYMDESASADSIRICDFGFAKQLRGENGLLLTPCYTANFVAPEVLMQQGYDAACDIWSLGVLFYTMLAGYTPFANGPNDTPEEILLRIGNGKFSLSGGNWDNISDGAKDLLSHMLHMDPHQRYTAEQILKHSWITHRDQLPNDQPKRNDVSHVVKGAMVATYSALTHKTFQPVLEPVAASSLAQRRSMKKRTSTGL
SMILES,inhibition [1],inhibition [2],inhibition [3],inhibition [4],inhibition [5],inhibition [6],inhibition [7],inhibition [8],inhibition [9],inhibition [10],inhibition [11],inhibition [12],inhibition [13],inhibition [14],inhibition [15],inhibition [16],inhibition [17],inhibition [18],inhibition [19],inhibition [20]
COc1cc(Nc2ncc(-c3ccccc3)o2)cc(OC)c1,2.83%,3.1%,4.7%,3.93%,4.37%,3.26%,3%,2.43%,5.67%,2.86%,8.23%,5.89%,32.7%,-1.27%,8.79%,2.68%,7.23%,-0.33%,-0.66%,2.98%
Cc1ccc(-c2cc3c(NC(=O)C4CC4)ncnc3o2)cc1,2.4%,2.2%,3%,5.33%,8.63%,3.61%,4.02%,3.13%,5.1%,2.34%,5.09%,2.09%,6.68%,2.59%,4.69%,2.82%,4.69%,0.92%,1.61%,4.04%
NS(=O)(=O)c1cccc(N/C=C2\C(=O)Nc3ccccc32)c1,22.4%,6.58%,26.9%,4.31%,11.5%,6%,5.21%,3.31%,12%,4.65%,11.2%,5.37%,35.8%,4.66%,17.9%,5.23%,26%,0.94%,3.7%,3.94%
Cc1nnc(-c2cccc(-c3ccc(C(=O)NCC4CC4)cc3)c2)o1,2.8%,4.47%,10.8%,2.96%,7.09%,3.56%,7.89%,5.16%,6.56%,0.86%,4.4%,3.1%,2.61%,0.57%,2.35%,6.6%,3.96%,-0.22%,0.22%,5.78%
CN1CCC(C(=O)Nc2n[nH]c3nc(-c4ccc(O)cc4)c(Br)cc23)CC1,12.7% and 9.62%,5.12% and 1.94%,10.4% and 4.16%,3.28% and 2.28%,6.79% and 6.21%,1.96% and 6.46%,6.31% and 0.32%,5.11% and 1.11%,18.7% and 10.6%,3.96% and 2.49%,10.2% and 5.07%,2.41% and 0.87%,12% and 2.56%,5.59% and 6.13%,31.5% and 25.9%,6.63% and 3.74%,36.1% and 27.2%,1.98% and 1.28%,15.6% and 15.7%,3.72% and 2.36%
O=C(O[C@H]1CN[C@H](C#Cc2cc3ncnc(Nc4ccc(OCc5cccc(F)c5)c(Cl)c4)c3s2)C1)N1CCOCC1,1.82%,3.69%,4.68%,6.81%,6.86%,7.16%,6.57%,4.66%,4.92%,4.18%,2.14%,0.4%,0.97%,-0.35%,1.81%,2.06%,3.32%,-0.02%,-0.12%,2.9%
Cn1c(-c2nonc2N)nc2cnccc21,5.91%,3.35%,6.24%,5.57%,10.7%,2.77%,13.6%,3.36%,3.2%,0.94%,4.41%,0.78%,4.88%,2.34%,5.84%,3.19%,6.4%,0.12%,0.97%,3.13%
